Data taken from a collection of fitness landscapes (doi:10.1016/j.celrep.2020.107928).
Whole data set: some 81,000 sequences, median “one-hybrid fitness for binding parS DNA” near -0.17, cut for the highest 2% near 0.51. The list comes from a sample in which the highest values are over-represented; it also holds similar and randomly drawn sequences.

B1: Caulobacter ParB omega fusion; a variant is named by its letters at X, in order, B8GW30 (parent)
chain: MESVVVGEPGMSEGRRGLGRGLSALLGEVDAAPAQAPGEQLGGSREAPIEILQRNPDQPRRTFREEDLEDLSNSIREKGVLQPILVRPSPDTAGEYQIVAGERAWRAAQRAGLKTVPIMVRELDDLAVLEIGIIENVQRADLNVLEEALSYKVLMEKFERTQENIAQTIGKSXSHVANXMRLLXLPDEVQSYLVSGELTAXHARAIAAAADPVALAKQIIEGGLSVRETEALARKAPNLSAGKSKGGRPPRVKDTDTQALESDLSSVLGLDVSIDHRGSTGTLTITYATLEQLDDLCNRLTRGI

Variants of: B1
Assay: one-hybrid fitness for binding parS DNA (scaled: cognate 1, non-cognate 0); higher = stronger binding
Settings: with parS DNA site
Procedure, shortened: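 Pre- and post-selection plasmids were Illumina-sequenced, three replicate libraries were pooled, and any variant with under 10 reads was removed. The libraries were Caulobacter ParB with four specificity codons randomised, selected in E. coli USO through a HIS3 reporter whose site is 19 bp from the promoter. Cells grew 48 hours at 37°C on M9 without histidine, with 0.1 mM IPTG and 5 mM 3-AT. Fitness is the log change in variant-to-wild-type read ratio, rescaled against cognate and non-cognate.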

one-hybrid fitness for binding parS DNA, 0.568:
RQLA

one-hybrid fitness for binding parS DNA, 0.314:
RCYW

one-hybrid fitness for binding parS DNA, 0.515:
RCEA
RKEA

one-hybrid fitness for binding parS DNA, 0.554:
RQEA

one-hybrid fitness for binding parS DNA, 0.254:
RWWA

one-hybrid fitness for binding parS DNA, 0.834:
RRWA

one-hybrid fitness for binding parS DNA, 0.632:
RQRA

one-hybrid fitness for binding parS DNA, 0.86:
RTNT

one-hybrid fitness for binding parS DNA, 1.01:
RCFG

one-hybrid fitness for binding parS DNA, 0.532:
RQFA

one-hybrid fitness for binding parS DNA, 0.42:
RQIA

one-hybrid fitness for binding parS DNA, 0.563:
RQGA

one-hybrid fitness for binding parS DNA, 0.481:
RFWA

one-hybrid fitness for binding parS DNA, 0.596:
RQMA

one-hybrid fitness for binding parS DNA, 0.68:
RCWA

one-hybrid fitness for binding parS DNA, 0.558:
RQCA

one-hybrid fitness for binding parS DNA, 0.486:
RQVA
RHWA

one-hybrid fitness for binding parS DNA, 0.701:
RQKA

one-hybrid fitness for binding parS DNA, 0.626:
RTWA

one-hybrid fitness for binding parS DNA, 0.57:
RQHA

one-hybrid fitness for binding parS DNA, 0.571:
RQAA

one-hybrid fitness for binding parS DNA, 0.575:
RQSA

one-hybrid fitness for binding parS DNA, 0.546:
RSWA

one-hybrid fitness for binding parS DNA, 0.282:
RGWA

one-hybrid fitness for binding parS DNA, 0.634:
RMWA

one-hybrid fitness for binding parS DNA, 0.598:
RAWA

one-hybrid fitness for binding parS DNA, 0.512:
RHEA

one-hybrid fitness for binding parS DNA, 0.454:
RFEA

one-hybrid fitness for binding parS DNA, 0.583:
RQYA

one-hybrid fitness for binding parS DNA, 0.567:
RLEA

one-hybrid fitness for binding parS DNA, 0.476:
RSEA
RAEA

one-hybrid fitness for binding parS DNA, 0.648:
RLWA

one-hybrid fitness for binding parS DNA, 0.544:
RQWA

one-hybrid fitness for binding parS DNA, 0.802:
RREA
RTDT

one-hybrid fitness for binding parS DNA, 0.94:
RSFG

one-hybrid fitness for binding parS DNA, 0.548:
RYEA
RQQA

one-hybrid fitness for binding parS DNA, 0.58:
RTEA
RKWA

one-hybrid fitness for binding parS DNA, ≤ 0.2:
YHLN
EVTM
RFLI
QHYD
IDQR
NLHV
MGRC
RPEA
TIMD
PRLC
MSLL
FHAL
SRDG
AALF
LFAM
RDEA
FASM
SHST
GLPS
DMPT
YLIW
FRKA
LMTN
GIRR
LALL
RDFG
RSFK
RPFG
REFG
AKRC
QSGM
MCTL
TMTY
MHDG
WDTK
NQHA
KQQA
NQKA
RQPA
PQHA
PQTA
WANF
HAGM
IYPG
LMKM
TYFC
GSSM
DQAA
KQRA
EQAA
DQRA
KQSA
DQSA
FPAS
PFLV
ENLG
YSQA
QHET
ASIT
GAHR
MLHS
VETL
LASY
RCTV
TKMR
PQLA
PQMA
CQLA
NQMA
TQYS
HPLV
ANIE
VLKR
HEGL
LRKS
CVSN
CQGA
TVTV
NTDT
RTNE
RTNR
RTDR
MPRE
IDTG
PPTT
RHPH
PTAI
NAWA
DLWA
RPWA
PWGP
CSAK
HTAP
VEFT
QGNA
YNSE
QDDR
TNQC
APGM
QNSI
NRWA
WTTC
NRTE
GCLA
YTTD
EGCL
FWSR
PAVQ
QHPF
LPIQ
